Bioassay records: PubChem, Broad Institute
ARNT-TACC3 inh: disrupts binding between human ARNT and TACC3. Q9Y6A5. AlphaScreen His-ARNT PAS-B/GST-TACC3 binding, luminescence; TACC3 fragment carries E629A point mutation. inhibition, % at 9.99 µM. hit rate 0.66% among 390,000. AID 623870;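 active means mean inhibition of replicates at least 50% and at least half of replicates each reaching 50%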;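 further: 0% = complete ARNT plus TACC3 wells and 100% = ARNT alone without TACC3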
NSD2 inh: inhibitors of human histone methyltransferase NSD2; hit rate 0.54% among 310,000; NSD2 peptide methylation, AlphaScreen, 120 min; inhibition, % at 12.5 µM; O96028; in the data active means inhibition above about 50%
PfHsp90 yeast 2: reduces growth (ATP signal) of yeast expressing P. falciparum Hsp90; S. cerevisiae expressing PfHsp90, BacTiter-Glo ATP, 48 h; yeast lacking PDR1 and PDR3 efflux regulators; inhibition, % at 9.4 µM; hit rate 0.32% among 310,000; AID 504621;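 active means every replicate shows inhibition above about 80%, whatever the replicate mean, limit read from the data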;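 further: 0% = DMSO neutral controls and 100% = 20 µM radicicol positive controls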
CASP6 VEID inh: blocks human caspase-6 cleavage activity. inhibition, % at 12.5 µM. P55212. purified caspase-6, Z-VEID-R110 cleavage fluorescence. hit rate 0.53% among 350,000. AID 686996;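 active means mean inhibition across replicates at least about 35%, with every replicate also reaching that limit, limit read from the data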;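 further: 0% = median of neutral control wells and 100% = no fluorescence left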
Target sequence (P55212 24-179 limits assumed): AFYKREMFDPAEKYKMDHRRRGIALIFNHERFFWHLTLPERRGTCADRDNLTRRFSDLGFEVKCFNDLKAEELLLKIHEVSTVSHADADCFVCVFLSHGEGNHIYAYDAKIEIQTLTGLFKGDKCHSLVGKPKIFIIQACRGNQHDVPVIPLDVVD
Target sequence (P55212 194-293 limits assumed): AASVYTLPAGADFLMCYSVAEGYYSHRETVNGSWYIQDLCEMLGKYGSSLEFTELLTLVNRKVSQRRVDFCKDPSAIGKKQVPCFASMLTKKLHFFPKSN
SIRT5 inh: blocks human SIRT5 desuccinylation of peptide | Purified SirT5, succinyl-peptide AMC, trypsin-coupled fluorescence | inhibition, % at 15 µM | hit rate 1.1% among 330,000; in the data active means inhibition above about 15%
Target sequence (Q9NXA8 whole entry, looked up): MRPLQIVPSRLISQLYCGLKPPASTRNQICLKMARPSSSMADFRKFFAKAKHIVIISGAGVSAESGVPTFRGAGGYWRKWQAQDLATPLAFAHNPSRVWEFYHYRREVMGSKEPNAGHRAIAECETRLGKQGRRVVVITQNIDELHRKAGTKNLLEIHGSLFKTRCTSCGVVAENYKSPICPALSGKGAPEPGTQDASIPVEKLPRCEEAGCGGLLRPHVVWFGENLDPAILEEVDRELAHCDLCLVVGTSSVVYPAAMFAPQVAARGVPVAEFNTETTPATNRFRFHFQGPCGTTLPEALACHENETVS
AlphaScreen ctr: counter-screen for ARNT/TACC3 inhibitors: AlphaScreen artifacts; His-ARNT PASB-GST AlphaScreen artifact counter-screen, luminescence; AC50, µM (titrated, usually from 68 µM), for the others: at the top dose activity change, negative = signal decrease; AID 651705; shares compounds with ARNT-TACC3 inh; hit rate 50% among 1,200;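 active means every separate test run was called active for a drop in luminescence, with AC50 within twice the top valid dose, actives reach about 71 µM in these data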
* = called active by the depositor; nt = no result given; [ ] = remark or other dose. Shown are actives, neighbours in structure and some others; about 2.1% of the full set was active somewhere.

SMILES	ARNT-TACC3 inh	NSD2 inh	PfHsp90 yeast 2	CASP6 VEID inh	SIRT5 inh	AlphaScreen ctr
Cc1ccc(S(=O)(=O)/N=C2\C=C(Nc3ccc(O)cc3)C(=O)c3ccccc32)cc1	54*	34	5	nt	nt	5.2µM*
COc1ccc(Nc2cc3n(c(=O)n2)CCc2cc(OC)c(OC)cc2-3)cc1	63*	3	0	4	0	-29%
Cc1ccc(S(=O)(=O)Nc2ccc3c(c2)CC(=O)N([C@H](C)CO)C[C@@H](C)[C@H](CN(C)C(=O)Nc2ccc(C(F)(F)F)cc2)O3)cc1	4	nt	nt	-2	1	nt
C[C@H](NC(=O)N(C)C[C@H]1OCc2ccccc2-c2c(n(C)c3ccccc23)C(=O)N([C@H](C)CO)C[C@@H]1C)c1ccccc1	-12	nt	nt	2	-5	nt
C[C@H](CO)N1C[C@H](C)[C@H](CN(C)C(=O)NC2CCCCC2)Oc2ccc(NS(=O)(=O)c3cccs3)cc2CC1=O	59*	nt	nt	2	-2	0%[42 µM]
O=C(NNc1ccccn1)C(=O)NNS(=O)(=O)c1ccc(Cl)cc1	58*	-1	26	nt	nt	-6%
CO[C@@H]1CN(C)C(=O)c2ccc(NS(=O)(=O)c3cccc(F)c3)cc2OC[C@@H](C)NC[C@@H]1C	nt	nt	nt	1	-3	nt
CCC(=O)N1[C@@H]2Cn3c(ccc(C4=CCCC4)c3=O)[C@H]1[C@@H](C(=O)N[C@@H](C)c1ccccc1)[C@@H]2CO	-5	nt	nt	1	5	nt
O=C(Cn1cncn1)N/N=C/c1cc([N+](=O)[O-])ccc1O	64*	-24	-5	-4	1	28µM*
C#CCOCCOCCOCCNc1nc(N2CCN(C(=O)[C@H](CCCCN)n3cc([C@@H](N)CO)nn3)CC2)nc(N2CCN(C(=O)[C@H](Cc3ccc(O)cc3)n3cc([C@@H](N)CC(C)C)nn3)CC2)n1	38*	nt	10	-256	nt	-17%
COCC#Cc1cnc2c(c1)C(=O)N([C@@H](C)CO)C[C@@H](C)[C@@H](CN(C)Cc1ccc3c(c1)OCO3)O2	-7	nt	nt	-3	-1	nt
COc1ccc(CN(C)C(=O)c2ccc(Oc3ccccc3)cc2)cc1F	-4	2	-3	3	-7	nt
Cc1ccc(Sc2ncnc(N)c2[N+](=O)[O-])cc1	-4	-2	-11	nt	nt	nt
CCCC(=O)NC(c1ccccc1)c1ccc2cccnc2c1O (stereo unspecified)	61*	-1	113*	-3	-1	28µM*
Cc1noc(C)c1S(=O)(=O)Nc1ccc2c(c1)C(=O)N([C@H](C)CO)C[C@H](C)[C@H](CN(C)CC1CCCCC1)OCCCC[C@H](C)O2	-1	nt	nt	-2	6	nt
C/C(CC(=O)NCc1ccccc1Cl)=N/NC(=O)c1ccccn1	26*	4	0	-1	-2	2%
COc1cccc(-c2ccc(CC[C@H]3O[C@H]4CC[C@H](CO)O[C@H]4C[C@@H]3NS(C)(=O)=O)cc2)c1	nt	nt	nt	nt	-7	nt
O=S(=O)(N[C@H]1CC[C@H](CCn2cc(-c3ccccn3)nn2)O[C@H]1CO)c1cccc(Cl)c1	63*	nt	nt	1	2	55µM*
c1ccc(-c2nc3cc4ccccc4cc3[nH]2)nc1	15*	-10	5	nt	nt	-36%
CCC(=O)N1[C@@H]2CN(C(=O)c3ccccc3F)c3ccccc3[C@@H]2[C@@H]1CO	-2	nt	nt	2	-1	nt
Cc1cccc(CNC(=O)c2cc(-c3ccccc3)on2)c1	nt	nt	nt	nt	nt	47µM*
C[C@H](CO)N1C[C@H](C)[C@@H](CN(C)C(=O)Nc2ccc3c(c2)OCO3)Oc2ccc(NC(=O)CCN3CCOCC3)cc2CC1=O	50*	nt	nt	1	0	-14%[42 µM]
C[C@@H]1CN([C@@H](C)CO)C(=O)c2cccc(NC(=O)C3CCOCC3)c2O[C@H]1CN(C)CC1CCCCC1	5	nt	nt	3	1	nt
O=C(N=C1SC2CS(=O)(=O)CC2N1c1ccccc1F)C1CCCCC1 (stereo unspecified)	-2	6	-5	-2	-4	nt
O=C(C[C@@H]1CC[C@H]2[C@@H](COC[C@@H](O)CN2C(=O)c2ccccc2F)O1)NCc1ccc(Cl)cc1	-2	nt	nt	-2	5	nt
SMILES	ARNT-TACC3 inh	NSD2 inh	PfHsp90 yeast 2	CASP6 VEID inh	SIRT5 inh	AlphaScreen ctr
COc1ccc(C#Cc2ccc3c(c2)O[C@H](CN(C)C(=O)Nc2cccc(OC)c2)[C@@H](C)CN([C@H](C)CO)S3(=O)=O)cc1	-9	nt	nt	0	17*	nt
C[C@H](CO)N1C[C@H](C)[C@@H](CN(C)C(=O)Nc2ccc3c(c2)OCO3)Oc2ccc(NC(=O)c3ccncc3)cc2C1=O	3	nt	nt	0	-2	nt
COc1ccc(NC(=O)Nc2ccc3c(c2)C(=O)N([C@H](C)CO)C[C@@H](C)[C@@H](CN(C)Cc2ccc(Cl)c(Cl)c2)O3)cc1	13	nt	nt	3	3	nt
Cc1cc(-c2csc(NCc3ccccc3)n2)c(C)n1C	0	nt	-13	nt	nt	nt
COc1ccc(C)cc1NC(=O)CSc1ccc(-c2ccccn2)nn1	54*	-1	33	-6	-1	19µM*
CCCC(=O)NC(c1cccs1)c1cc([N+](=O)[O-])c2cccnc2c1O (stereo unspecified)	58*	4	67	1	-3	9.9µM*
C#CCOCCOCCOCCNc1nc(N2CCN(C(=O)[C@H](CC(N)=O)n3cc([C@@H](N)CC(N)=O)nn3)CC2)nc(N2CCN(C(=O)[C@H](CC(N)=O)n3cc([C@@H](N)CC(N)=O)nn3)CC2)n1	46*	nt	11	-163	nt	-7%
CCC(COC(=O)c1ccccc1)Oc1cc(NCc2ccccc2)c2ncn(C(C)C)c2c1 (stereo unspecified)	17	nt	2	nt	nt	nt
CCCN1C[C@@H](C)[C@H](OC)CN(C)C(=O)c2cc(NS(C)(=O)=O)ccc2OC[C@@H]1C	-8	nt	nt	nt	nt	nt
Cn1ccsc1=NC(=O)c1ccc([N+](=O)[O-])o1	nt	4	2	49*	-3	nt
N#C[C@@H]1[C@H](c2ccc(C3=CCCC3)cc2)[C@H](CO)N1C(=O)C1CCOCC1	3	nt	nt	1	0	nt
O=C(Nc1ccon1)C12CC3CC(C1)CC(n1cnc([N+](=O)[O-])n1)(C3)C2	0	0	nt	-2	0	nt
COc1cc(/C=C2/C(=O)c3cccc([N+](=O)[O-])c3C2=O)c(Br)cc1O	7	55*	-3	nt	nt	nt
CCc1ccccc1NC(=O)c1cccc(Oc2ccc([N+](=O)[O-])cc2Cl)c1	0	-2	92*	nt	-3	nt
O=C(N[C@H]1CC[C@H](CCn2cc(-c3ccccn3)nn2)O[C@@H]1CO)c1ccc(F)cc1	59*	nt	nt	4	1	59µM*
C=CCN1Cc2ccccc2[C@H]2OC(c3ccc(OCCCO)cc3)=N[C@@]2(CCS(=O)(=O)c2ccccc2)C1=O	nt	nt	nt	1	2	nt
COc1ccc(C2CC(=O)Oc3c(C(CCN4CCCCC4)c4ccc(N(C)C)cc4)c(OC)cc(OC)c32)cc1 (stereo unspecified)	39*	nt	13	-2	-4	17µM*
CC(C)NC(=O)N(C)C[C@@H]1Oc2c(NC(=O)c3ccncc3)cccc2C(=O)N([C@@H](C)CO)C[C@@H]1C	-10	nt	nt	-2	1	nt
